For orientation: inhibition means the relative decrease from the control value, in per cent.

In all, about 350,000 compounds went through this assay and about 2,100 (0.6%) were called active. The sample as a whole holds a higher share of actives than the screen did. A number with no mark means an inactive call.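 How the source made its calls: active means inhibition of the ligand-induced calcium signal above about 50% at the single tested concentration (limit read from the data); inactive means the rest.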

Experimental findings from PubChem BioAssay AID588475 (Sanford-Burnham Center for Chemical Genomics, 2011) are described below.

The nature of this experiment: blockers of CRF-evoked CRF-R2/CRF-BP calcium response – cell-based, HEK293, calcium dye fluorescence, uHTS, primary screen (AID 588475). To be noted: CRF-induced calcium fluorescence, at 11.8 µM, stronger effect = higher value.
With `CCCC(=O)Nc1cc(OCC)c(NC(=O)NC2CCCCC2)cc1OCC`, the inhibition was 15.3%.

Consider `Cn1nc(-c2ccccc2)c2cc([N+](=O)[O-])ccc21`, for which the inhibition is -1.55%.

Take `CCOC(=O)c1cc2occc2n1CC(=O)NC1CCC(C)CC1` (stereo not drawn): the inhibition is 4.37%.

Turning to `Cc1nn(-c2ccccc2)c(C)c1/C=C/C(=O)OC(C)C(N)=O` (stereo not drawn), the inhibition was 23.7%.

As to `O=C(c1nnc(-c2ccc(Cl)cc2)o1)C1CCCC1`, the inhibition is 1.38%.

As to `CCc1nn(CC(=O)N2CCN(CC)CC2)c(=O)c2cccn12`, the inhibition was -5.15%.

As to `CN1CN(C)c2ccc([N+](=O)[O-])c3cccc1c23`, the inhibition was 4.39%.

As to `Cc1c(OC(C)C(=O)NCC2CCC(C(=O)O)CC2)ccc2c1oc(=O)c1ccccc12` (stereo not drawn), the inhibition is 4.13%.

In the case of `CCOC(=O)N1CCN(C(=O)Cn2cnc3ccccc3c2=O)CC1`, the inhibition was 72.2% (active).

On to `CCCCn1c(N)c(N(CC(C)C)C(=O)CN(C)S(=O)(=O)c2ccc(F)cc2)c(=O)[nH]c1=O`, for which the inhibition was -2.99%.

On to `CC(C)(C)NC(=O)CN1CCC(NC(=O)C23CC4CC(CC(C4)C2)C3)CC1`, for which the inhibition was -2.97%.

Consider `O=C(NCC(F)(F)F)c1ccc(S(=O)(=O)NCCc2ccc3c(c2)OCCO3)cc1`, for which the inhibition is 2.25%.

As to `CN(C)C(=O)c1nc2ccc(Cl)cn2c1CNCc1cccc(OC(F)(F)F)c1`, the inhibition was 21%.

For the molecule `CC1CCN(C(=S)NC2CC3CCC2C3)CC1` (stereo not drawn), the inhibition is 18.3%.

Regarding `COc1ccc(/C=C2\CCc3ccccc3C2=O)c(OC)c1OC`, the inhibition is 89.8% (active).

With `O=C(N/N=C/c1cc(Br)c(O)c([N+](=O)[O-])c1)C(O)(c1ccccc1)c1ccccc1`, the inhibition is 4.64%.

Consider `O=C(c1ccc(-n2cnnn2)cc1)N1CCN(C(c2ccccc2)c2ccccc2)CC1`, for which the inhibition was 14.7%.

As for `CCc1ccc(S(=O)(=O)NCC(O)COc2ccc(OC)cc2)cc1` (stereo not drawn), the inhibition was -4.68%.

With `CC1=C(C(=O)N(C)C)C(c2ccccc2OC(F)F)NC(=O)N1` (stereo not drawn), the inhibition was -0.09%.

Regarding `COc1ccc(Cl)cc1NC(=O)CN(C)C(=O)c1cc2ccccc2cc1OC`, the inhibition is 9.16%.

For `COc1ccc(CCNC(=O)C2CCN(c3nn4c(=O)cc(C)nc4s3)CC2)cc1OC`, the inhibition is -3.66%.

In the case of `COc1cc(CC(=O)NCc2cccs2)cc(OC)c1OC`, the inhibition was 63.8% (active).

For `Cc1nc(C)c(C(=O)N(c2ccc(C)c(C)c2)C(C(=O)NCc2ccco2)c2ccccc2)s1` (stereo not drawn), the inhibition was -3.65%.

For the molecule `O=C(Cc1cccs1)N/N=C/c1ccc(OCc2ccccc2)cc1`, the inhibition was -49.7%.

Regarding `COc1ccc(S(=O)(=O)N2CCOCC2)cc1NC(=O)CC1CC2CCC1C2` (stereo not drawn), the inhibition is 80.4% (active).

As to `S=c1[nH]ccn1-c1ccc(Cl)cc1`, the inhibition was -16.2%.

Turning to `COc1cccc(NC(=S)NC(=O)c2c(Cl)c(C)nn2C)c1`, the inhibition was -4.16%.

As to `Cc1nc(N)c(Br)c(C)c1Br`, the inhibition is -2.67%.

Take `CCc1ccc(NC(=O)CC2C(=O)NCCN2C(=S)Nc2ccccc2)cc1` (stereo not drawn): the inhibition is -42.6%.

Regarding `O=C(Nc1cc(-c2ccccc2)nn1-c1ccccc1F)c1ccc([N+](=O)[O-])cc1`, the inhibition was -5.97%.

For the molecule `CCOc1ccc(NC(=O)Nc2cc(C)on2)cc1`, the inhibition was -27.8%.

In the case of `CCOc1cc(C2C(C(=O)OC)=CN(C3CCCC3)C=C2C(=O)OC)cc(Br)c1O`, the inhibition is 50.2% (active).

Consider `CC(=O)Oc1c(C(=O)c2nnc(C)o2)c(=O)n(Cc2ccccc2)c2ccccc12`, for which the inhibition was -18.6%.

Turning to `CC(=O)Nc1ccc(NC(=O)[C@@H](NC(=O)c2cccc(C)c2)C(C)C)cc1`, the inhibition is 4.4%.

In the case of `COc1ccc(CC(=O)OC(C)C(=O)Nc2ccc(S(N)(=O)=O)cc2)cc1` (stereo not drawn), the inhibition was -1.19%.

For `CCNC(=O)COC(=O)CCNC(=O)c1cccc(C)c1`, the inhibition was 3.93%.

As for `COc1ccc(CCN2C(=O)C(C)=C(C)C2=O)cc1OC`, the inhibition was -6.13%.

`O=[N+]([O-])c1ncc(Br)cc1Nc1ccccc1`: the inhibition was 17.9%.

With `CN1CCOC1c1ccc(C2OCCN2C)cc1` (stereo not drawn), the inhibition was 4.93%.

`O=C(CC1N=C2c3ccccc3N=C(SCc3ccccc3Cl)N2C1=O)NCc1ccco1` (stereo not drawn): the inhibition is 89.4% (active).

On to `COc1ccc(C2C(C#N)=C(N)Oc3n[nH]c(C)c32)cc1CN1CCN(c2ccc(F)cc2)CC1` (stereo not drawn), for which the inhibition was 3.36%.

For the molecule `COc1ccc(Cl)cc1NC(=O)CNc1ccccc1F`, the inhibition is 61.7% (active).

As for `COC(=O)c1ccc(CSc2nc3ccccc3c(=O)n2-c2cccc(OC)c2)o1`, the inhibition is 76.5% (active).

Regarding `CS(=O)(=O)C1=NN2C(=N)/C(=C\c3ccc(OCCOc4ccccc4)cc3)C(=O)N=C2S1`, the inhibition is 26.8%.

Consider `O=C(Nc1ccc(S(=O)(=O)Nc2nccs2)cc1)c1cccc(S(=O)(=O)N2CCOCC2)c1`, for which the inhibition is -0.01%.

`CN(C)CCCN(Cc1cc2cc3c(cc2[nH]c1=O)OCCO3)C(=O)NC1CCCCC1`: the inhibition is -6.7%.

For the molecule `Cc1ccc2nc(N3C(=O)C(O)=C(C(=O)c4ccco4)C3c3cccc(O)c3)sc2c1` (stereo not drawn), the inhibition is 51.9% (active).

Take `O=C(NCC(=O)N(c1ccccc1)C(C(=O)NCC1CCCO1)c1ccccc1)c1cccs1` (stereo not drawn): the inhibition is -1.33%.

Consider `Cc1c(C(=O)OCC(=O)N(CCC#N)c2ccccc2)oc2c1ccc1ccccc12`, for which the inhibition was -18.4%.

Take `Cc1ccccc1Nc1scc(-c2ccc(Br)cc2)[n+]1-c1ccccc1C`: the inhibition was 56.5% (active).

For the molecule `O=C(NCCC1=CCCCC1)c1ccc(-n2cncn2)cc1`, the inhibition is -5.9%.

As to `Cc1nn(-c2ccc([N+](=O)[O-])cc2)c(N)c1-c1ccccc1`, the inhibition is 51.6% (active).

For `O=C(CCN1C(=O)c2ccccc2C1=O)Nc1cccc(F)c1`, the inhibition is -0.74%.

On to `CCn1cc(/C=C(\NC(=O)c2cc(OC)c(OC)c(OC)c2)C(=O)N2CCN(C)CC2)c2ccccc21`, for which the inhibition is -8.31%.

Take `COc1ccc(Br)cc1/C=N/Nc1ccc(S(=O)(=O)Nc2ccccc2C(=O)O)cc1[N+](=O)[O-]`: the inhibition was 14.6%.

In the case of `O=C1CC2(CCCC2)C(=O)N1CN1CCN(S(=O)(=O)c2ccc(F)cc2F)CC1`, the inhibition was 6.17%.

For `O=C(Nc1cccn(Cc2c(Cl)cccc2Cl)c1=O)c1ccc(Cl)cc1`, the inhibition is -7%.

As to `CCCN(CC(=O)Nc1ccccc1C)C(=O)c1ccc2[nH]c3c(c2c1)CC(C)CC3` (stereo not drawn), the inhibition is -10.4%.

Consider `CCOc1ccc(NC(=O)Nc2cc(C)ccc2OC)cc1`, for which the inhibition is 54.1% (active).

As to `O=C(N[C@H]1C/C=C\C(c2ccc(F)cc2)N(Cc2ccccc2)C(=O)C1)OCC1c2ccccc2-c2ccccc21` (stereo partly drawn), the inhibition was -13.4%.

Consider `COCCNC(=O)c1ccc(-n2c(SCc3cccnc3)nc3ccccc3c2=O)cc1`, for which the inhibition is -8.33%.

For the molecule `CCCCn1c(N)c(N(CC(C)C)C(=O)c2cccc(S(=O)(=O)N3CCN(C(C)=O)CC3)c2)c(=O)[nH]c1=O`, the inhibition is 8.7%.

For `N#CCc1c[nH]c2ccc([N+](=O)[O-])cc12`, the inhibition was 2.31%.
